These results are taken from PubChem BioAssay AID1671190 (National Center for Advancing Translational Sciences (NCATS), 2021).

About 6,100 (1.1%) of roughly 580,000 compounds were called active. Another 15% or so got no clear call; they are omitted. This is one part of a sample in which actives are shown more often than they occur. Calls follow the shape of the dose curve; as a rule, active = well fitted inhibition curve with a large enough effect; inconclusive = small, poorly fitted or top-dose-only effect, or another doubt; inactive = no such curve, though single readings can be large or run the other way.
% is scaled to controls: 0 for no effect and ±100 for the full control effect; potency is read from the fitted curve at half-maximal effect.

Polyunsaturated fatty acid lipoxygenase ALOX12 (Homo sapiens), sequence (P18054 whole entry, looked up): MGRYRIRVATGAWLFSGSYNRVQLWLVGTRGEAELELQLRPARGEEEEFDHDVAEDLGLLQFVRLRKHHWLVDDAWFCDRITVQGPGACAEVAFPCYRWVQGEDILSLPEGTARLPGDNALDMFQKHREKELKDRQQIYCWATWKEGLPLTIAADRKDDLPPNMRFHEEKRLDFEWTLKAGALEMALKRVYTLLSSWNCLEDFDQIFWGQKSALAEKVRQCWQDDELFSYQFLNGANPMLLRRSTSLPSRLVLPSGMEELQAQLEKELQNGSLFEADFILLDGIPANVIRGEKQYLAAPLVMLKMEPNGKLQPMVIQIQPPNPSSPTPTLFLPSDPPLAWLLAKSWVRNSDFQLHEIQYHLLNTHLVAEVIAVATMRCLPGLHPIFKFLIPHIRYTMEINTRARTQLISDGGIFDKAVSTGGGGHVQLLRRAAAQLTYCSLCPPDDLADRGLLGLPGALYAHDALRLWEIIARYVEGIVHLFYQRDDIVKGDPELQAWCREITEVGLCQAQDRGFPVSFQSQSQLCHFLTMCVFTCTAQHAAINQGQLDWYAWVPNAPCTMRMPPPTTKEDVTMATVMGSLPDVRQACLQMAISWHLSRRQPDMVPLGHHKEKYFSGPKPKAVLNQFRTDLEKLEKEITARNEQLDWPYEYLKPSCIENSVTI

The target of the experiment is Polyunsaturated fatty acid lipoxygenase ALOX12 (Homo sapiens) (UniProt P18054). Description: Primary qHTS assay for inhibitors of human arachidonate 12S-lipoxygenase (ALOX12): Round 2. The conditions noted are these: purified 12hLO, xylenol orange hydroperoxide absorbance; series mostly up to 108 µM; activity change, negative = inhibition: at the top concentration. A digest of the protocol:
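Purified human 12hLO (150 nM final) in 25 mM Hepes, 0.01% Triton X-100, pH 7.0 was preincubated 15 min at room temperature with compound. Then 40 uM arachidonic acid was added, 30 min. Hydroperoxide was read by Fe-XO absorbance ratio 573/405 nm.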
(In general: Quantitative high-throughput screening tests each substance at several concentrations.)
Regarding `NCC(=O)N1CCCC2(Cc3ccccc3CN2C(=O)c2cccc(Cl)c2)C1` (stereo unspecified), the “activity change, negative = inhibition” value is 42.1% (inactive). For `CCCCc1noc(CSc2cc(C(N)=O)c3ccccc3n2)n1`, the “activity change, negative = inhibition” value was -28.2% (inactive). With `CN(C)c1ccc(C=O)s1`, the “activity change, negative = inhibition” value was -2.25% (inactive). On the same count and under the same terms, the figure for `Cc1cc(Cl)ccc1NC(=S)NCCCN1CCCC1=O` is -17.6% (inactive). On to `COc1cccc(-c2cc(C(=O)NCCC(C)C)c3ccccc3n2)c1`, for which the “activity change, negative = inhibition” value is 14.8% (inactive).

On to `Fc1ccccc1N1CCN(c2nc(-c3cccnc3)nc3ccccc23)CC1`, for which the “activity change, negative = inhibition” value is 0.0579% (inactive).

For `CCNC(=S)Nc1ccc(C)cc1Br`, the “activity change, negative = inhibition” value was -16.7% (inactive). Take `S=c1[nH]nc(-c2cc(-c3ccsc3)n[nH]2)n1-c1ccccc1`: the Potency was 15.8 µM (active). On to `COC(=O)c1sc2ncccc2c1-n1c(C)ccc1C`, for which the “activity change, negative = inhibition” value is 3.01% (inactive).

Regarding `COc1cccc2cc(S(=O)(=O)c3ccc(Cl)c(Cl)c3)c(=O)oc12`, the “activity change, negative = inhibition” value is 30.9% (inactive). On the same count and under the same terms, the figure for `Cc1ccc(CN2CCN(C(=O)CCC[C@H]3NC[C@@H]4C[C@H]3CN(Cc3ccccc3)C4)CC2)cc1` is -13.9% (inactive); for `COC(=O)[C@H](Cc1ccc(OC)cc1)NC(=O)[C@H]1CN(C(=O)c2ccc(N(C)C)cc2)CCN1S(=O)(=O)c1ccccc1` it is 6.47% (inactive). For `O=C(Nc1ccc2c(c1)CCC2)c1cc2c(s1)CN(C1CC1)C2`, the “activity change, negative = inhibition” value was 327% (inactive). The same measure, in the same setting: the figure for `CCC1(C)COC(c2ccc(OC)c(OC)c2)OC1` (stereo unspecified) is -2.84% (inactive); for `Cc1ccc(/C=N/Nc2ccccc2C(F)(F)F)cc1` it is 37.1% (inactive). Still for that read-out and setting: the result for `COc1ccc(C(=O)CSc2n[nH]c(N)n2)cc1` reads 0% (inactive). Take `COc1ccccc1N1CCN(C(=O)CSc2nccn3nc(-c4ccccc4)cc23)CC1`: the “activity change, negative = inhibition” value is 9.23% (inactive). `CCOC(=O)c1c(C)c(CCC(=O)NCCN2CCOCC2)c(C)n1C`: the “activity change, negative = inhibition” value was -3.28% (inactive). For the molecule `COCCN1C(=O)C(=O)/C(=C(/O)c2ccc(S(=O)(=O)N3CCCCC3)cc2)C1c1ccc(OC)c(OC)c1` (stereo unspecified), the Potency was 14.1 µM (active). Regarding `Cc1ccc(CS(=O)Cc2ccc(Cl)cc2)cc1` (stereo unspecified), the “activity change, negative = inhibition” value was -10.9% (inactive).

As to `O=C(Nc1ccc2nc(SCCOc3ccccc3)sc2c1)c1ccco1`, the “activity change, negative = inhibition” value was -28.3% (inactive). As to `COc1ccc(S(=O)(=O)N2CCC(C(=O)Nc3cccc(C)c3)CC2)c2cccnc12`, the “activity change, negative = inhibition” value is 26.8% (inactive). For `O=C(Nc1cnc(-c2cccc(Cl)c2)nc1)c1ccc(F)cc1`, the “activity change, negative = inhibition” value is 33.3% (inactive). Consider `COc1cccc(-c2nc3nc(C)cc(C)n3c2NC2CCCCC2)c1`, for which the “activity change, negative = inhibition” value was -25% (inactive). Same read-out and setting: the result for `CC(C)CNC(=O)NC1=C(C#N)C(C)(C)Cc2ccccc21` reads 16.7% (inactive). Still for that read-out and setting: the figure for `Cc1ccc(/C=C/C(=O)c2cc3ccccc3o2)s1` is -33.4% (inactive). On to `CC(=O)c1sc(N2C(=O)c3oc4ccccc4c(=O)c3C2c2ccc(C)cc2)nc1C` (stereo unspecified), for which the “activity change, negative = inhibition” value is 15.6% (inactive). With `CCCCCCCC1CCC(c2ccc(-c3ccc(CCCC)cn3)cc2)CC1` (stereo unspecified), the “activity change, negative = inhibition” value was 8.25% (inactive). For `Cc1onc(-c2ccccc2)c1C(=O)NNC(=S)NC(=O)c1ccc(F)cc1`, the Potency was 39.8 µM (active).

For the molecule `CC(=O)CCC1=C(C)CCCC1(C)C`, the “activity change, negative = inhibition” value is 65.1% [at 176 µM] (inactive). Still for that read-out and setting: the figure for `COCCN1C(=O)[C@@H]2C[C@@H](CN2C(=O)Nc2ccccc2)Oc2ccccc21` is -7.35% [at 176 µM] (inactive). For the molecule `Cc1ccc(S(=O)(=O)NC(C)c2cccs2)cc1` (stereo unspecified), the “activity change, negative = inhibition” value is 3.7% (inactive). On the same count and under the same terms, the result for `Cc1oc(-c2ccccc2)nc1C(=O)NCCCN1CCCC1=O` reads -42% (inactive); that for `CCNC(=O)[C@@H]1CCCN1[C@@H](C(=O)NC)c1ccccc1OC`, 31.9% [at 176 µM] (inactive). For the molecule `COc1ccc(C(=O)NCC[N+](C)(C)C)cc1`, the Potency was 39.8 µM (active).

Take `CCN1CCC(O)(/C=C/c2ccc(C)cc2)C(C(=O)/C=C/c2ccc(C)cc2)C1` (stereo unspecified): the Potency was 50.1 µM (active). In the case of `COc1ccc(C2=C(C)C(=NC(C)C34CC5CC(CC(C5)C3)C4)NS2(=O)=O)cc1` (stereo unspecified), the “activity change, negative = inhibition” value is 1.75% (inactive). In the case of `Cc1ccc2[nH]cc(C(C(=O)O)N3CCN(S(=O)(=O)c4ccccc4)CC3)c2c1` (stereo unspecified), the “activity change, negative = inhibition” value is -23.2% (inactive).

In the case of `CCN1/C(=C\c2ccc3ccccc3[n+]2CC)Sc2cc(C)ccc21`, the Potency is 35.5 µM (active). Consider `CN1CCN(C(=O)CCCC(=O)O)CC1`, for which the “activity change, negative = inhibition” value is 15.9% (inactive). For the molecule `CCN(CC1COc2ccccc2O1)S(=O)(=O)N1CCOCC1` (stereo unspecified), the “activity change, negative = inhibition” value was 8.61% (inactive). In the case of `CCCCC/C=C/C1=CC(=O)C[C@H](c2ccc(Cl)cc2)C1`, the Potency was 35.5 µM (active). For `N#C/C(=C/c1ccco1)c1nc2ccccc2[nH]1`, the Potency is 39.8 µM (active).

In the case of `CCc1ccccc1NC(=O)CSc1nc2c(=O)[nH]cnc2n1CC`, the “activity change, negative = inhibition” value is -4.33% (inactive).

`CC(C)c1ccc(C(=O)N/N=C/CCc2ccccc2)cc1`: the “activity change, negative = inhibition” value is 8.22% (inactive). On to `CCCC1CCC(=NNC(=S)NCCc2ccccc2)CC1` (stereo unspecified), for which the Potency was 44.7 µM (active). Take `CCOC(=O)C1=C(NC(=S)NC(=O)c2ccccc2)c2ccccc2CC1(C)C`: the Potency was 22.4 µM (active). Take `Cc1ccccc1-n1cnnc1SCC(=O)NC(C)c1cccc2ccccc12` (stereo unspecified): the “activity change, negative = inhibition” value was 8.99% (inactive). Take `NC(=O)c1ccc(S(=O)(=O)N2CCN(C(=O)c3cc4c(s3)CCC4)CC2)cc1`: the “activity change, negative = inhibition” value is -23.6% (inactive). `N#CCCn1cc(C(=O)CN2C(=O)NC3(CCOc4ccccc43)C2=O)c2ccccc21` (stereo unspecified): the “activity change, negative = inhibition” value is 5.98% (inactive). In the case of `CC(CCc1ccccc1)NC(=O)C1CC=CCC1` (stereo unspecified), the “activity change, negative = inhibition” value is 4.29% (inactive).
